Screening data as filed in PubChem BioAssay.
A selection: hits, their analogues and other compounds. The true share with any hit is near 4.8%.
hcDAF12 agonist – H. contortus DAF-12 nuclear receptor activators, primary screen, cell-based, luminescence, HEK293, lit1-tk-luc reporter | AID 652067, 2013 | HEK293 hcDAF-12 lit1-tk-luc reporter; 0% DMSO, 100% Δ7-dafachronic acid | hit rate 1.4% among 370,000 | activation, % at 6.8 µM;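 active means activation above the mean of all tested compounds plus 3 SD, cut at about 5.5% in these data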
ssDAF12 agonist – S. stercoralis DAF-12 nuclear receptor activators, primary screen, cell-based, luminescence, HEK293, GRIP1 co-expression, lit1-tk-luc | activation, % at 6.8 µM | hit rate 1% among 370,000 | HEK293 ssDAF-12/GRIP1 lit1-tk-luc reporter; % of 3 µM dafachronic acid response | Nuclear hormone receptor DAF-12 (Strongyloides stercoralis);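 active means activation above the mean over all tested compounds plus 3 SD, cut at about 0.9% in these data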
DAX1 inh-1 – DAX1 (NR0B1) inhibitors, primary screen, cell-based, HEK293, Gal4-DAX1, luciferase luminescence | Nuclear receptor subfamily 0 group B member 1 (Homo sapiens), P51843 | HEK293 Gal4-DAX1 luciferase reporter | inhibition, % at 6.75 µM | hit rate 0.99% among 340,000;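 active means inhibition above the mean over all tested compounds plus 3 SD, cut at about 4.2% in these data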;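 further: inhibition shows as a rise in luminescence from relieved DAX1 repression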
Target sequence (P51843 207-470 limits assumed): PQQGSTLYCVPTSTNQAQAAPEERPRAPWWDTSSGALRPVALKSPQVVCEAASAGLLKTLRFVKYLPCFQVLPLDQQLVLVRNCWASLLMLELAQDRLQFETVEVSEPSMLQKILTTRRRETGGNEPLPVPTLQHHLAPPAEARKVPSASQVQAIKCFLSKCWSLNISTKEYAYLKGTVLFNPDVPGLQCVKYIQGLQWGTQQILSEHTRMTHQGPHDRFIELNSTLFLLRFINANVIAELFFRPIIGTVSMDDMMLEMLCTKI
hgDAF-12 ag – H. glycines DAF-12 receptor agonists, primary screen, cell-based, luminescence, HEK293, GAL4 fusion, UAS-luciferase. Nuclear hormone receptor DAF-12 (Heterodera glycines), GAL4 fusion. HEK293 GAL4-hgDAF12 UAS-luciferase reporter, agonist luminescence; normalized to butyrate control. activation, % at 6.8 µM. hit rate 1.8% among 370,000;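 active means activation above a cutoff set at the mean of all screened compounds plus 3 SD, cut at about 10% in these data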
DAX1 inh-2 – DAX1 (NR0B1) inhibitors on StAR promoter, primary screen, cell-based, luminescence, SF-1 (NR5A1), full-length DAX-1 | hit rate 1.1% among 370,000 | HEK293T StAR-luciferase reporter, SF-1/DAX-1 repression relief | AID 652010, 2013 | inhibition, % at 6.8 µM;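 active means inhibition above the mean over all tested compounds plus 3 SD, cut at about 3.6% in these data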;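 further: higher inhibition means more luminescence from relief of DAX-1 repression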
SMARCA2 act – SMARCA2 (BRM) function activators, primary screen, cell-based, luminescence, high throughput. MG213 cells, MMTV-luciferase reporter, dexamethasone, overnight. activation, % at 9.1 µM. hit rate 1% among 370,000; in the data active means activation above about 7.8%
Each line names hits and unclear results; the compound was inactive in the other large screens; ! = a repeat was not active.

COc1cc(/C=N/n2cnnc2)ccc1OCC(=O)N1CCOCC1	DAX1 inh-1 4.9
CC1CCN(c2c3c(nc4ncnn24)CCCC3)CC1	none (no result: DAX1 inh-1)
NC1=NN=C(c2ccc3c(c2)OCCO3)CS1	hgDAF-12 ag 13, DAX1 inh-2 4.5
COc1ccc(C(=O)C2CCN(c3ncnc4sccc34)CC2)cc1	none (no result: DAX1 inh-1, DAX1 inh-2, SMARCA2 act)
O=c1c2cc(N3CCOCC3)ccc2[nH]c(=S)n1CC1CCCO1 (stereo unspecified)	ssDAF12 agonist 0.9
Clc1cccc(-c2nc3c4ccccc4ccn3c2Cc2ccsc2)c1	hcDAF12 agonist 6.0, ssDAF12 agonist 3.3 (no result: DAX1 inh-1)
COc1ccc(NC(=O)CCC(=O)c2cccs2)c(OC)c1	none (no result: hcDAF12 agonist, ssDAF12 agonist, hgDAF-12 ag, DAX1 inh-2, SMARCA2 act)
Cc1ccccc1CN1CCCCC(NC(=O)c2ccc(-c3ccccc3)cc2)C1=O (stereo unspecified)	none (no result: DAX1 inh-1)
O=C(NCCc1c[nH]c2ccccc12)OCc1cn(Cc2cccc(F)c2F)nn1	none (no result: DAX1 inh-1)
Cc1cc(NC(=O)CSc2nnc(-c3ccncc3)n2C)n(-c2ccccc2)n1	DAX1 inh-1 6.0
CC(NC(=O)CN1C(=O)NC2(CCCCC2)C1=O)c1ccc(S(N)(=O)=O)cc1 (stereo unspecified)	DAX1 inh-2 3.9
CCN(CC)C(=O)C(=O)Nc1ccc(OCc2ccccc2)cc1	hgDAF-12 ag 12
O=C(Nc1cccc([N+](=O)[O-])c1)NC1CCCCN(Cc2cccc(Cl)c2)C1=O (stereo unspecified)	none (no result: DAX1 inh-1)
Cc1cc(NC(=O)c2cc(-c3ccc(Br)cc3)on2)no1	none
CC(=O)Nc1ccc(C(=O)COC(=O)c2cccs2)c(F)c1	hgDAF-12 ag 11
O=C(Cc1nnc(NC(=O)Nc2ccc(F)cc2)s1)Nc1ccccc1	ssDAF12 agonist 1.1
CC1(C)CC(=O)C(N=Nc2cccc([N+](=O)[O-])c2)=C(O)C1	DAX1 inh-1 6.1
Cn1/c(=N\NC(=O)c2ccccc2Cl)sc2ccccc21	hgDAF-12 ag 12
Cc1ccc(NC(=O)N2CCCC(c3ccccc3)C2)cc1 (stereo unspecified)	none
Cc1cccc(S(=O)(=O)N(C)C[C@H]2OCc3cnnn3CCCC(=O)N([C@H](C)CO)C[C@H]2C)c1	DAX1 inh-1 4.4
CC(=O)Nc1ccc2c(c1)CCCC2	none
Nn1c(SCc2c(F)cccc2F)nnc1-c1ccccn1	DAX1 inh-1 24
Clc1ccc(/C=N/N2CCCCC2)cc1	none
CCCN1C2CCCC1CC(NC(=O)c1ccccc1OCC)C2 (stereo unspecified)	ssDAF12 agonist 0.9
Brc1cccc2sc(N3CCCC3)nc12	hgDAF-12 ag 11
Nc1[nH]c(C(=O)c2ccccc2)c(-c2ccccc2C(F)(F)F)c1C(=O)c1c[nH]c2ccccc12	none (no result: DAX1 inh-1)
Cc1ccc(Nc2nc(N)nc(COC(=O)C3=COCCO3)n2)cc1	DAX1 inh-2 3.6
C#CCN1C(=O)[C@]2(NCCc3c2[nH]c2ccc(OC)cc32)c2ccccc21	none (no result: DAX1 inh-1)
O=C(/C=C/c1ccco1)Nc1ccccn1	hgDAF-12 ag 13
O=C(N/N=C/c1cn(-c2ccccc2)nc1-c1cccnc1)c1cccnc1	none
O=C(NCc1ccccc1)c1cccc(COc2cc(Cl)ccc2Cl)c1	hgDAF-12 ag 10.7
CC1(C)CC(=O)C2=C(C1)N(c1ccc(F)cc1)C(=O)CC2c1cccnc1 (stereo unspecified)	none
Cn1c(/C=C/c2ccccc2)nc2ccccc2c1=O	none
O=c1c(O)c(-c2ccccc2)oc2ccccc12	DAX1 inh-1 4.9
CC(=O)c1ccc(NC(=O)CN2c3cccc4cccc(c34)S2(=O)=O)cc1	DAX1 inh-1 6.0
CCCOc1ccc(/C=N/Nc2ccccn2)cc1OC	none
CC(=O)N1N=C(c2ccccc2)CC1c1cccs1 (stereo unspecified)	none
C/C(=N/O)c1ccccn1	none
Fc1ccc2nc(N3CCOCC3)sc2c1	hgDAF-12 ag 11.7
Cc1ccc(-c2cc(-c3ccccc3)nc(Cl)n2)cc1	hcDAF12 agonist 6.0
CC(=O)Nc1cc2c(cc1Cl)Cc1cc(Cl)ccc1-2	none
CC(C)(C)C(=O)Nc1nc(-c2ccccc2)ns1	none
O=C(O)c1ccc2c(c1)N(Cc1ccc(F)cc1)C(=O)c1ccccc1S2	DAX1 inh-1 5.0
COc1ccccc1OCC(=O)Nc1ccncc1	none
COC(=O)[C@]12C[C@H](CC(=O)NCCCN3CCCC3=O)C(=O)N(Cc3ccco3)C1=C[C@H](C(C)C)O[C@@H]2C1CC1	none (no result: DAX1 inh-1)
Cc1ccc(NC(=O)CCSc2ccccn2)cc1	DAX1 inh-1 4.2, hgDAF-12 ag 10.9, DAX1 inh-2 4.4
Cc1ccc(C(=O)NCCNC(=O)CN2CCCC2)cc1	none
Brc1ccccc1C1Cc2nnccc2CN1 (stereo unspecified)	none (no result: DAX1 inh-1)
CCCc1cc(=O)[nH]c(N/N=C/C=C\c2ccccc2)n1	DAX1 inh-1 4.9
Cc1cc(N2CCOc3ccccc32)nc2ccccc12	none (no result: DAX1 inh-1, DAX1 inh-2, SMARCA2 act)
Cc1cc(CNC(=O)c2ccc3nc(Cc4ccccc4F)oc3c2)nn1C	hgDAF-12 ag 12
CC1=CC(=O)c2ccccc2C1=O	none
NS(=O)(=O)c1ccc(CCNc2ccn3nc(-c4ccc(OCCN5CCOCC5)cc4)cc3n2)cc1	none (no result: DAX1 inh-1)
CCCn1c2ccccc2c2cc(C(=O)O)ccc21	none
CC(=O)c1ccc(Nc2nc(-c3cccnc3)cs2)cc1	none
Cn1c(CNC(=O)CNS(=O)(=O)c2ccccc2)cc(=O)n(C)c1=O	DAX1 inh-2 3.8
